This is part of a sample that, as a whole, favours compounds with a hit. Of some 83,000 tested, about 20% had one in any assay.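 Single-dose data. Exposure time 48 hours. Values below 10 considered active.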 Unmarked numbers belong to inactive results. Activity calls are given as the source filed them.

This is an account of results in PubChem BioAssay (NCI).

This assay has as its system HL-60(TB) leukemia. The assay can be described thus: NCI-60 one-dose screen, 48 h (100 = growth as untreated, 0 = no growth, -100 = all killed). The settings on record: 10 µM unless noted.

Regarding `CCOCCC(=O)O`, the growth is 106%.
Next, `CCCC(=O)CC(=O)c1ccccc1`: 112%; `Nc1nc(-c2ccccn2)cc(-c2cc(-c3ccccn3)nc(N)n2)n1`: 105%.
On to `O=C1/C(=C/c2ccc([N+](=O)[O-])s2)Oc2ccc(Br)cc21`, for which the growth was -22.3% (active).
Then `Cn1c(O)c(C(/C=C/c2ccccc2)=Nc2ccccc2N)c(=O)n(C)c1=O`, with -39.4% (active); and `CC(=O)OC[C@H]1O[C@@H](n2c(=O)cc(N)[nH]c2=O)C(OC(C)=O)[C@@H]1OC(C)=O` (some centres undefined), with 107%.
As to `Fc1ccc(Oc2ccc(Nc3ncnc4onc(-c5ccccc5)c34)cc2)cc1`, the growth is 86.9%.
Then `COc1ccc(F)c(F)c1C(=O)c1cnc(NC2CCN(S(C)(=O)=O)CC2)nc1N`, with -32.2% (active); and `COc1cc2c(cc1O)CCc1cc(O)cc(OC)c1-2`, with 76.4%; and `CCCOC(=O)c1ccc2c(c1)[N+](=O)C(C(=O)c1ccccc1)=C(C(F)(F)F)[N+]2=O`, with -71.6% (active).
Next, `Cn1c(-c2c(N)n(Cc3cccnc3)c3nc(C#N)c(C#N)nc23)nc2ccccc21`: 50.3%; `CCOc1ccccc1Cn1ccnc1CCc1c(Cl)c(O)cc(O)c1C(=O)OC`: 106%; `C=C(C)COc1ccc(C(C)(C)C)cc1`: 104%.
Consider `COc1ccc(NC(=O)c2ccc3c(c2)nc(-c2cc4ccccc4[nH]c2=O)n3-c2cc(C(C)(C)C)[nH]n2)cc1`, for which the growth was 96.8%.
Then `O=C1/C(=C/c2cccc(Br)c2)COc2ccc(O)c(O)c21`, with -15.3% (active); and `C=C(CC(=O)OC)C(C)=O`, with 95.8%; and `CC(C)CCCC(=O)O`, with 109%.
Then `COc1ccc2nc(Cl)c(/C=C/C(=O)c3ccc(NC(=O)CSc4nnc(-c5ccc(Cl)c(Cl)c5)n4-c4ccccc4)cc3)cc2c1`, with 73.1%.
For `C=CCn1c(-c2ccc(-c3nc4ccc(C)cc4[nH]3)cc2)n[nH]c1=S`, the growth was 110%.
Next, `Cc1ccc(Nc2cc(Cl)c([N+](=O)[O-])cc2[N+](=O)[O-])cc1`: 6.39% (active); `Cc1ccc2[nH]c(=O)cc(-n3nncc3COc3ccc(C=O)cc3)c2c1`: 107%.
Next, `C/C=C/c1cc2c(c(=O)o1)C(=O)[C@@H](O)[C@H](C)O2`: -22% (active); `O=C1OCC2=C1C(c1cccc([N+](=O)[O-])c1)c1cc3c(cc1N2CCO)CCC3` (centres undefined): -26.9% (active).
Then `S=C1CC(=S)NC(=S)N1`, with 131%; and `C=C(C)[C@@H]1CC[C@]2(c3nnc(-c4ccncc4)o3)CC[C@]3(C)[C@H](CC[C@@H]4[C@@]5(C)CCC(=O)NC(C)(C)[C@@H]5CC[C@]43C)[C@@H]12`, with 115%; and `COc1ccc(/C=C2/CCc3cc4ccc(OC)cc4[o+]c32)c(O)c1`, with 60.8%.
Take `CC(C)(C)[C@H](OCc1cn([C@H]2C[C@@H](O)[C@@H](CO)O2)c(=O)[nH]c1=O)c1ccc(C#Cc2ccccc2)cc1[N+](=O)[O-]`: the growth is 70.4%.
Then `Nc1ccc2c(c1)c(N)nn2C(=O)Nc1ccc(Cc2ccccc2)cc1`, with 16.4%; and `CC(C)C(C#N)(C(C)C)C(C)C`, with 109%; and `Oc1[nH]c2ccc(Cl)cc2c1/C=c1/ccc2c(c1)N=C(c1cc(F)cc(F)c1)N=2`, with 70.1%.
Consider `ClCc1c(Cl)c(Cl)c(Cl)c(CCl)c1Cl`, for which the growth is 80.4%.
Then `COc1cc2c(=O)n(C3CCCCCC3)c3c4cc[nH]c4ncc3c2cc1OC`, with 74.1%.
Then `c1ccc2sc(SSN3CC4CCC(CC4)C3)nc2c1`, with 89.3%.
Next, `O=C(Nc1ccncc1)C(=O)c1cn(S(=O)(=O)c2cc(Cl)cc(Cl)c2)c2ccccc12`: 58.9%; `COc1cc2cc(c1Cl)N(C)C(=O)C[C@H](OC(=O)[C@H](C)N(C)C(=O)CCS)C[C@]1(C)O[C@H]1[C@H](C)[C@@H]1C[C@@](O)(NC(=O)O1)[C@H](OC)/C=C/C=C(\C)C2`: -28% (active); `CN(C)C(=S)SCN1C(=O)c2ccc([N+](=O)[O-])cc2S1(=O)=O`: 75.3%.
As to `C=CN(C)S(C)(=O)=O`, the growth is 5.83% (active).
Next, `CC(C)N(Cc1ccccc1)c1c(Cl)ssc1=O`: 113%; `COC1/C=C/OC2(C)Oc3c(C)c(O)c4c(O)c(c(C=NOC(c5ccccc5)c5ccccc5)c(O)c4c3C2=O)NC(=O)/C(C)=C/C=C/C(C)C(O)C(C)C(O)C(C)C(OC(C)=O)C1C` (centres undefined): -13.8% (active).
